Laboratory results as given in the antibiotic and cytotoxicity screens of Wong et al. (2023).
About 1,500 (3.8%) of roughly 39,000 compounds were called active. This is one part of a sample in which actives are shown more often than they occur.

Test system: HSkMC (human skeletal muscle cells)
Test: cytotoxicity call (relative viability < 0.9)
Conditions: 10 µM

Compound	cytotoxicity call
COc1cccc(C#Cc2ccc3c(c2)O[C@H](CN(C)S(=O)(=O)c2ccccc2F)[C@@H](C)CN([C@@H](C)CO)S3(=O)=O)c1	inactive
CCCNC(=O)Cc1nnc[nH]1	inactive
CC1(C)OC(=O)C2(C(=O)O1)[C@@H](c1ccc(-c3cccc(-c4ccc(C(=O)O)cc4)c3)cc1)CC(=O)C[C@H]2c1ccccc1	inactive
C[C@@H]1CN([C@H](C)CO)C(=O)c2cc(NS(=O)(=O)c3ccccc3)ccc2O[C@@H](C)CCCCO[C@@H]1CN(C)Cc1ccccc1	inactive
C[C@@H]1CN([C@@H](C)CO)C(=O)c2ccccc2-c2ccccc2CO[C@H]1CN(C)C(=O)Nc1ccc(F)cc1	inactive
O=C(C[C@@H]1CC[C@H](NC(=O)CN2CCOCC2)[C@@H](CO)O1)NCc1cccc(F)c1	inactive
CCCn1c(=O)[nH]c2nc(-c3ccc(S(=O)(=O)N4CCN(c5ccc(Cl)cc5)CC4)cc3)[nH]c2c1=O	active
O=C(C[C@H]1CC[C@@H]2[C@H](COC[C@H](O)CN2C(=O)c2ccccc2)O1)NCCCN1CCOCC1	inactive
C[C@H]1CN([C@@H](C)CO)C(=O)c2cc(NC(=O)Nc3ccc(C(F)(F)F)cc3)ccc2O[C@@H]1CN(C)Cc1ccc2c(c1)OCO2	active
C[C@@H]1CCCCO[C@H](CN(C)S(=O)(=O)c2ccccc2)[C@H](C)CN([C@@H](C)CO)C(=O)c2cc(NC(=O)Nc3ccc(F)cc3)ccc2O1	inactive
C[C@@H]1CN([C@H](C)CO)C(=O)c2cc(NC(=O)Nc3cccc4ccccc34)ccc2O[C@@H]1CN(C)Cc1ccc2c(c1)OCO2	inactive
COc1oc(C(=O)NC2CCCCC2)c(-c2ccc(Cl)cc2)c1S(=O)(=O)c1ccccc1Cl	inactive
Cc1noc(C)c1S(=O)(=O)Nc1ccc2c(c1)C(=O)N([C@H](C)CO)C[C@@H](C)[C@@H](CN(C)Cc1ccc(Cl)c(Cl)c1)OCCCC[C@H](C)O2	active
CC(=O)Nc1ncc([N+](=O)[O-])s1	inactive
COc1ccccc1C#Cc1cnc2c(c1)C(=O)N([C@@H](C)CO)C[C@@H](C)[C@@H](CN(C)S(=O)(=O)c1cn(C)cn1)O2	inactive
